Measured values: PubChem BioAssay AID1159580 (chemical genetic matrix, 2015)
Hit rate of the full screen: of about 5,500 compounds, about 2,000 (36%) were called active. Not shown: some 18% with an inconclusive outcome. The list shows a part of the results. Values without a mark were called inactive. No stated cut-off is given here; in the data, active means normalized growth mostly below about 0.91 (no sharp cut-off); inconclusive means no clear call, values can overlap the other calls; inactive means mostly above about 0.92.

Assay: chemical genetic growth profiling, strain panel (AID 1159580);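 further: tested at 20 µM; growth read once vehicle control cultures reached saturation at 30 °C; 1 = growth at the plate median or of vehicle wells; lower values mean less growth of the strain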
Settings: growth OD

Structure (SMILES): CCOC(=O)CCCCCCCCCCCCC1C=CCC1 (centres undefined)
- normalized growth (S. cerevisiae deletion strains, locus YJR066W, strain TOR1, active compounds read low): 0.902
- normalized growth (S. cerevisiae deletion strains, locus YJR075W, strain HOC1, active compounds read low): 0.062 (active)
- normalized growth (S. cerevisiae deletion strains, locus YKL009W, strain mrt4, active compounds read low): 0.729 (active)
- normalized growth (S. cerevisiae deletion strains, locus YKL068W, active compounds read low): 0.984
- normalized growth (S. cerevisiae deletion strains, locus YKL085W, strain MDH1 (second series), active compounds read low): 0.627 (active)
- normalized growth (S. cerevisiae deletion strains, locus YKL085W, strain MDH1, active compounds read low): 0.627 (active)
- normalized growth (S. cerevisiae deletion strains, locus YKL160W, strain elf1, active compounds read low): 1
- normalized growth (S. cerevisiae deletion strains, locus YKR001C, strain vps1, active compounds read low): 0.0645 (active)
- normalized growth (S. cerevisiae deletion strains, locus YKR026C, strain gcn3, active compounds read low): 0.975
- normalized growth (S. cerevisiae deletion strains, locus YKR091W, strain srl3, active compounds read low): 0.983
- normalized growth (S. cerevisiae deletion strains, locus YLL001W, strain dnm1, active compounds read low): 1
- normalized growth (S. cerevisiae deletion strains, locus YLL026W, active compounds read low): 0.961
- normalized growth (S. cerevisiae deletion strains, locus YLL041C, strain sdh2, active compounds read low): 0.992
- normalized growth (S. cerevisiae deletion strains, locus YLR027C, strain aat2, active compounds read low): 0.973
- normalized growth (S. cerevisiae deletion strains, locus YLR039C, strain RIC1, active compounds read low): 0.0918 (active)
- normalized growth (S. cerevisiae deletion strains, locus YLR058C, strain SHM2, active compounds read low): 0.0501 (active)
- normalized growth (S. cerevisiae deletion strains, locus YLR102C, strain apc9, active compounds read low): 0.0639 (active)
- normalized growth (S. cerevisiae deletion strains, locus YLR113W, strain HOG1, active compounds read low): 1.01
- normalized growth (S. cerevisiae deletion strains, locus YLR221C, strain rsa3, active compounds read low): 0.938
- normalized growth (S. cerevisiae deletion strains, locus YLR258W, strain gsy2, active compounds read low): 0.946
- normalized growth (S. cerevisiae deletion strains, locus YLR262C, strain YPT6 (second series), active compounds read low): 0.942
- normalized growth (S. cerevisiae deletion strains, locus YLR262C, strain YPT6, active compounds read low): 0.102 (active)
- normalized growth (S. cerevisiae deletion strains, locus YLR268W, strain sec22, active compounds read low): 0.0626 (active)
- normalized growth (S. cerevisiae deletion strains, locus YLR320W, strain mms22, active compounds read low): 0.808 (active)
- normalized growth (S. cerevisiae deletion strains, locus YLR330W, strain CHS5, active compounds read low): 0.0514 (active)
- normalized growth (S. cerevisiae deletion strains, locus YLR342W, strain FKS1 (second series), active compounds read low): 0.0786 (active)
- normalized growth (S. cerevisiae deletion strains, locus YLR342W, strain FKS1, active compounds read low): 0.954
- normalized growth (S. cerevisiae deletion strains, locus YLR357W, strain rsc2, active compounds read low): 1
- normalized growth (S. cerevisiae deletion strains, locus YLR370C, strain arc18, active compounds read low): 0.994
- normalized growth (S. cerevisiae deletion strains, locus YLR371W, strain rom2, active compounds read low): 0.0661 (active)
- normalized growth (S. cerevisiae deletion strains, locus YLR384C, strain iki3, active compounds read low): 0.965
- normalized growth (S. cerevisiae deletion strains, locus YLR418C, strain cdc73, active compounds read low): 0.0873 (active)
- normalized growth (S. cerevisiae deletion strains, locus YML016C, strain PPZ1, active compounds read low): 0.0464 (active)
- normalized growth (S. cerevisiae deletion strains, locus YML032C, strain rad52, active compounds read low): 0.0734 (active)
- normalized growth (S. cerevisiae deletion strains, locus YML120C, strain ndi1, active compounds read low): 0.994
- normalized growth (S. cerevisiae deletion strains, locus YML124C, strain tub3, active compounds read low): 0.063 (active)
- normalized growth (S. cerevisiae deletion strains, locus YMR058W, strain fet3, active compounds read low): 0.991
- normalized growth (S. cerevisiae deletion strains, locus YMR078C, strain ctf18, active compounds read low): 0.0817 (active)
- normalized growth (S. cerevisiae deletion strains, locus YMR125W, strain sto1, active compounds read low): 0.951
- normalized growth (S. cerevisiae deletion strains, locus YMR129W, active compounds read low): 0.993
- normalized growth (S. cerevisiae deletion strains, locus YMR205C, strain PFK2, active compounds read low): 0.864 (active)
- normalized growth (S. cerevisiae deletion strains, locus YMR223W, strain ubp8, active compounds read low): 0.0615 (active)
- normalized growth (S. cerevisiae deletion strains, locus YMR231W, strain pep5, active compounds read low): 0.971
- normalized growth (S. cerevisiae deletion strains, locus YMR307W, strain GAS1, active compounds read low): 0.12 (active)
- normalized growth (S. cerevisiae deletion strains, locus YNL067W, strain RPL9B, active compounds read low): 0.0497 (active)
- normalized growth (S. cerevisiae deletion strains, locus YNL071W, strain lat1, active compounds read low): 0.808 (active)
- normalized growth (S. cerevisiae deletion strains, locus YNL128W, strain TEP1, active compounds read low): 0.0632 (active)
- normalized growth (S. cerevisiae deletion strains, locus YNL153C, strain GIM3, active compounds read low): 0.0549 (active)
- normalized growth (S. cerevisiae deletion strains, locus YNL183C, strain NPR1, active compounds read low): 0.893
- normalized growth (S. cerevisiae deletion strains, locus YNL209W, strain ssb2, active compounds read low): 0.982
- normalized growth (S. cerevisiae deletion strains, locus YNL233W, strain BNI4, active compounds read low): 0.0592 (active)
- normalized growth (S. cerevisiae deletion strains, locus YNL248C, strain rpa49, active compounds read low): 1.01
- normalized growth (S. cerevisiae deletion strains, locus YNL250W, strain rad50, active compounds read low): 0.848 (active)
- normalized growth (S. cerevisiae deletion strains, locus YNL271C, strain bni1, active compounds read low): 0.146 (active)
- normalized growth (S. cerevisiae deletion strains, locus YNL298W, strain CLA4, active compounds read low): 0.0648 (active)
- normalized growth (S. cerevisiae deletion strains, locus YNL307C, strain MCK1, active compounds read low): 0.0657 (active)
- normalized growth (S. cerevisiae deletion strains, locus YNL322C, strain KRE1 (second series), active compounds read low): 0.998
- normalized growth (S. cerevisiae deletion strains, locus YNL322C, strain KRE1, active compounds read low): 0.047 (active)
- normalized growth (S. cerevisiae deletion strains, locus YNR049C, strain mso1, active compounds read low): 0.987
- normalized growth (S. cerevisiae deletion strains, locus YNR052C, strain pop2, active compounds read low): 0.0632 (active)
- normalized growth (S. cerevisiae deletion strains, locus YOL006C, strain TOP1, active compounds read low): 0.119 (active)
- normalized growth (S. cerevisiae deletion strains, locus YOL012C, strain htz1): 0.179 (active)
- normalized growth (S. cerevisiae deletion strains, locus YOL147C, strain pex11, active compounds read low): 0.0616 (active)
- normalized growth (S. cerevisiae deletion strains, locus YOR001W, strain rrp6, active compounds read low): 1
- normalized growth (S. cerevisiae deletion strains, locus YOR061W, strain CKA2, active compounds read low): 0.0461 (active)
- normalized growth (S. cerevisiae deletion strains, locus YOR069W, strain VPS5, active compounds read low): 0.0484 (active)
- normalized growth (S. cerevisiae deletion strains, locus YOR070C, strain gyp1, active compounds read low): 0.962
- normalized growth (S. cerevisiae deletion strains, locus YOR080W, strain dia2, active compounds read low): 0.99
- normalized growth (S. cerevisiae deletion strains, locus YOR083W, strain WHI5, active compounds read low): 1
- normalized growth (S. cerevisiae deletion strains, locus YOR106W, strain vam3, active compounds read low): 0.976
- normalized growth (S. cerevisiae deletion strains, locus YOR136W, strain idh2, active compounds read low): 0.0725 (active)
- normalized growth (S. cerevisiae deletion strains, locus YOR144C, strain elg1, active compounds read low): 0.0688 (active)
- normalized growth (S. cerevisiae deletion strains, locus YOR184W, strain ser1, active compounds read low): 0.0609 (active)
- normalized growth (S. cerevisiae deletion strains, locus YOR231W, strain MKK1, active compounds read low): 0.984
- normalized growth (S. cerevisiae deletion strains, locus YOR265W, strain rbl2, active compounds read low): 0.982
- normalized growth (S. cerevisiae deletion strains, locus YOR270C, strain vph1, active compounds read low): 1.01
- normalized growth (S. cerevisiae deletion strains, locus YOR290C, strain snf2, active compounds read low): 0.962
- normalized growth (S. cerevisiae deletion strains, locus YOR316C, strain cot1, active compounds read low): 0.0601 (active)
- normalized growth (S. cerevisiae deletion strains, locus YPL051W, strain arl3, active compounds read low): 0.989
- normalized growth (S. cerevisiae deletion strains, locus YPL078C, strain atp4, active compounds read low): 0.979
- normalized growth (S. cerevisiae deletion strains, locus YPL106C, strain sse1, active compounds read low): 1.12
- normalized growth (S. cerevisiae deletion strains, locus YPL240C, strain hsp82, active compounds read low): 0.988
- normalized growth (S. cerevisiae deletion strains, locus YPL256C, strain CLN2, active compounds read low): 1.03
- normalized growth (S. cerevisiae deletion strains, locus YPR119W, strain clb2, active compounds read low): 0.0692 (active)
- normalized growth (S. cerevisiae deletion strains, locus YPR141C, strain kar3, active compounds read low): 0.99
- normalized growth (S. cerevisiae deletion strains, locus YPR163C, strain tif3, active compounds read low): 0.0692 (active)
- normalized growth (S. cerevisiae deletion strains, locus YPR167C, strain met16, active compounds read low): 0.0627 (active)
- normalized growth (S. cerevisiae deletion strains, strain wtn01, active compounds read low): 0.0688 (active)
- normalized growth (S. cerevisiae strains, strain wild type, active compounds read low): 0.0499 (active)
